Assay results: PubChem BioAssay (NCI)
This is part of a sample that, as a whole, favours compounds with a hit. Of some 83,000 tested, about 20% had one in any assay.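 Method: cells in 96-well plates; compound added at one concentration; 48 h incubation; percent growth measured; values under 10 scored active.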 Unmarked numbers belong to inactive results. Active and inactive are the calls of the source.

These molecules were tested on T-47D breast (assay: NCI-60 one-dose screen, 48 h (100 = growth as untreated, 0 = no growth, -100 = all killed)). Conditions: 10 µM unless noted.
For O=C(O)C1C[C@](O)(c2ccc(F)cc2)[C@@H](c2ccc(F)cc2)O1 (some centres undefined), the growth was 88.2%.
Work on N=C(N)c1ccc(-c2ccc(-c3ccc(Cl)cc3Cl)o2)cc1 yielded a growth of 57.6%.
C[N+](C)(C)CCOC(OCC[N+](C)(C)C)(c1ccccc1)c1ccccc1 showed a growth of 106%.
NC(N)=N/N=C/CO gave a growth of 108%.
Work on CCCCNC(=O)NS(=O)(=O)c1ccc(N2N=C(c3ccc(C)cc3C)CC2c2ccc(N(C)C)cc2)cc1 (centres undefined) yielded a growth of 70.4%.
N[C@H]1CCC[C@@H]1NCCCCN1C(=O)c2cccc3cccc(c23)C1=O showed a growth of 82.6%.
O=C1Nc2ccccc2/C1=N/N=C/c1c[nH]c2ccccc12 gave a growth of 61%.
In the case of C[C@@H]1CC[C@@H]2[C@@H]1[C@H](OC(=O)/C=C/c1ccccc1)[C@]1(C3CCCCC3)C[C@@H](NC(=O)CO)[C@@]2(C)O1, the growth is reported as 95%.
For CCCN1CCN(c2ccc3nc(-c4ccc5nc(-c6ccc(OCC)c(OCC)c6)[nH]c5c4)[nH]c3c2)CC1, the growth was 10.7%.
In the case of CCc1cc(Cc2cc(CC)cc(C(C)(C)C)c2O)c(O)c(C(C)(C)C)c1, the growth is reported as -0.979% (active).
CNC(=O)c1c(NC(=O)c2ccc(C(C)(C)C)cc2)sc2c1CCC(=O)C2 was tested, and the growth was -23.5% (active).
For CC(C)(C)c1ccc(C(=O)Nc2sc3c(c2C(N)=O)CCC(=O)C3)cc1, the growth was -13.7% (active).
Work on COc1ccc(-n2nnc(C(=O)NCCc3c[nH]c4ccc(F)cc34)c2C)cc1 yielded a growth of 89.3%.
Molecule C=CCN1C(=O)[C@]2(SC1=S)[C@H](c1cccc(Cl)c1)CN(C)[C@]21C(=O)NC2C=CC(Cl)=C[C@H]21 (some centres undefined) has a growth of 15.6%.
